# Reference: PubChem BioAssay AID1220 (Sanford-Burnham Center for Chemical Genomics, 2008)
# The campaign covered roughly 190,000 compounds. About 1,300 (0.68%) were called active. The entries come from a sample that favours actives as a whole. A number with no mark means an inactive call. Cut-off read from the data, not from the text of the source: active = inhibition above about 50%; inactive = the rest.
# Molecular target: Mannose-6-phosphate isomerase (Homo sapiens) (UniProt P34949)
# Experiment: human PMI inhibitors, high substrate, primary screen, biochemical, fluorescence intensity, high mannose 6-phosphate (AID 1220)
# Settings: recombinant PMI enzyme, coupled fluorescence intensity; at 20 µM; stronger effect = higher value
# Sequence of Mannose-6-phosphate isomerase (Homo sapiens) (P34949 whole entry, looked up): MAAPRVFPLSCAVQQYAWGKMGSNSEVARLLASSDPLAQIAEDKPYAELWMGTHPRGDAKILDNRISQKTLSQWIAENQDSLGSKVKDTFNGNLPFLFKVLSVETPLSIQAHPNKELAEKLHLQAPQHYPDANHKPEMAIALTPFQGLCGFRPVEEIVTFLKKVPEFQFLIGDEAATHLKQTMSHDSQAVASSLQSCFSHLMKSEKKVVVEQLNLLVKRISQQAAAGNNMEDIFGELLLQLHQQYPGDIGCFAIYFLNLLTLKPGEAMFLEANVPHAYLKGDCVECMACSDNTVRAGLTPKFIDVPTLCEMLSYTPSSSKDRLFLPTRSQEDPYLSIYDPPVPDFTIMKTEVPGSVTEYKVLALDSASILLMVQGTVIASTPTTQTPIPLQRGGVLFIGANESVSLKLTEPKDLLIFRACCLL
row,Compound,inhibition
1,Cc1ccc(C)n1-c1ccc(N(C)C)cc1,66.1% (active)
2,O=C(Nc1ccccc1)C1=C[C@H](c2ccc(Br)cc2)C[C@H](OCc2ccc(CO)cc2)O1,13.9%
3,c1ccc(-c2cc(-c3nc4ccccc4[nH]3)c3ccccc3n2)cc1,12.1%
4,CCOC(=O)N1CCN(S(=O)(=O)c2cccc3cccnc23)CC1,-12.8%
5,COC(=O)c1ccc(CSc2ccc3nnc(-c4cccnc4)n3n2)o1,0.3%
6,Cn1c(/C(C#N)=C/c2ccncc2)nc2ccccc21,30.7%
7,CN(C)c1ccc(/C=N/O)cc1,44.3%
8,Cc1nc2sccn2c1-c1csc(NCc2ccccc2)n1,34.1%
9,CCCCOC(=O)c1ccc(NC(=S)NC(=O)c2c(Cl)cnn2CC)cc1,17.1%
10,COc1cccc(CN2CCN(Cc3cc(OC)c(OC)cc3[N+](=O)[O-])CC2)c1,53.2% (active)
11,O=C(Cn1cnc2ccccc2c1=O)Nc1ccc2c(c1)OCCO2,52.9% (active)
12,CC(C)CC(C(=O)NC1CCCC1)N(Cc1ccc2c(c1)OCO2)C(=O)c1snc(C(N)=O)c1N (configuration not stated),3.1%
13,C/C(CC(=O)N1CCN(C=O)CC1)=N\NC(=O)c1ccc(Cl)cc1,3.6%
14,Cc1ccc(-c2cc(-c3ccccc3)nc(Cl)n2)cc1,12.5%
15,S=C(c1ccc2c(c1)OCO2)N1CCCCCC1,3.6%
16,NC(=O)C1=C[C@@H](c2csc3ccccc23)C[C@@H](OCCCCO)O1,59.2% (active)
17,COc1ccccc1NC(=O)c1ccc(-c2ccc(Br)cc2)o1,7.4%
18,Cc1cc(C)n(C(=O)CSc2nnc(SCC(=O)n3nc(C)cc3C)s2)n1,-11.7%
19,Nc1ccc2[nH]ncc2c1,48.1%
20,CC(C)(C)NC(=O)CSc1nc(N)cc(=O)[nH]1,0.4%
21,CCN1C(=O)c2cccc3c(NS(=O)(=O)c4ccc(NC(C)=O)cc4)ccc1c23,55.9% (active)
22,COc1ccc(NC(=O)Cn2nc3n(c2=S)CCC3)cc1,2.7%
23,CCc1ccc(NC(=O)NCCN2CCc3ccccc3C2)cc1,-6.5%
24,Cc1ccc(N)c2c1OCCC2=O,57.7% (active)
25,COc1cccc(NC(=O)c2ccncc2)c1,6%
26,FC(F)(F)c1ccc(N2CCOCC2)c(NC2=NCCCCC2)c1,2.9%
27,CCCNC(=O)/C=C/c1ccc(S(=O)(=O)Nc2ccccc2OC)cc1,-3.6%
